{"source": "PubChem BioAssay (NCI)", "note": "The panel holds about 83,000 compounds, 20% with a hit somewhere; the sample as a whole holds those more often.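 Interpretation: 100, growth as untreated; towards 0, rising growth inhibition; 0, no net growth; 0 to -100, cell death. Compounds scoring below 10 were considered active.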 Active and inactive are the calls of the source.", "data": [{"test_system": "U251 CNS", "test": "NCI-60 one-dose screen, 48 h (100 = growth as untreated, 0 = no growth, -100 = all killed)", "settings": "10 µM unless noted", "procedure": "Growth inhibition of the U251 human tumor cell line is measured as a screen for anti-cancer activity. Cells are grown in 96 well plates and exposed to the test compound for 48 hours. Compounds are tested at a single concentration, which is 10^-5 M for most compounds. The reported endpoint is percent growth (GI% or GIPRCNT), where numbers from 0 - 100% represent growth inhibition, and numbers from -100% - 0 represent cell death. For example, a value of 40 represents 60% growth inhibition. A value of 0 means no net growth occurred over the course of the experiment. A value of -40 indicates 40% of cells at the beginning of the experiment died by the end of the experiment. A value of -100 means all cells are dead at the end of the experiment.\nNCI-60 Human Tumor Cell Lines Screen was performed using the standard one-dose NCI protocol, which is described in more detail at https://dtp.cancer.gov/discovery_development/nci-60/default.htm.\nCompounds with GIPRCNT values below 10 were considered active. Activity score was based on GIPRCNT using the following formula: […]\nScore is 0 for GIPRCNT values of 100 or above, 50 for GIPRCNT values of 0, and 100 for GIPRCNT values of -100.", "values": [{"smiles": "CCN(CC)c1ccc(/C=N/NC(=O)c2ccc(S(N)(=O)=O)cc2)cc1", "growth": "33.5% (inactive)"}, {"smiles": "COC(=O)N1CCN(CCNCc2ccc(NC(=O)c3ccc(C)c(C#Cc4cnc5cccnn45)c3)cc2C(F)(F)F)CC1", "growth": "36.2% (inactive)"}, {"smiles": "Brc1ccc2[nH]cc(-c3nn4cc(-c5nccs5)nc4s3)c2c1", "growth": "61.3% (inactive)"}, {"smiles": "CN(C)CCNc1ccc2ncc(C#Cc3cncc(C(=O)Nc4ccc(CN5CCN(C)CC5)c(C(F)(F)F)c4)c3)n2n1", "growth": "23.8% (inactive)"}, {"smiles": "CCOc1cccc(/C(N)=N/C(N)=N/c2nc3ccccc3s2)c1", "growth": "58.3% (inactive)"}, {"smiles": "N#Cc1c(-c2cccs2)cc(-c2cnccn2)nc1SCC(=O)N/N=C/c1cccs1", "growth": "19.5% (inactive)"}, {"smiles": "CCn1c2ccc(/C=N/N(C)S(=O)(=O)CCN(C)C)cc2c2cc(/C=N/N(C)S(=O)(=O)CCN(C)C)ccc21", "growth": "64.8% (inactive)"}, {"smiles": "O=C1C(N2CCN(c3ccccc3)CC2)=C(Cl)C(=O)c2ncccc21", "growth": "79.5% (inactive)"}, {"smiles": "NS(=O)(=O)c1ccc(Nc2nc(N/N=C/c3ccc4c(c3)OCO4)nc(Nc3ccccc3)n2)cc1", "growth": "55.4% (inactive)"}, {"smiles": "C#Cc1nc(/C=C/CCCCCCC(=O)NO)cs1", "growth": "63.2% (inactive)"}, {"smiles": "O=c1c2cc(-c3ccc(F)cc3F)ccc2n(O)c(=O)n1-c1cccc(C(F)(F)F)c1", "growth": "5.79% (active)"}, {"smiles": "COc1ccc(/C=N/NC(=O)CSc2nc(-c3cnccn3)cc(-c3cccs3)c2C#N)cc1", "growth": "68.1% (inactive)"}, {"smiles": "O=C(CSc1nnc(-c2ccc(Cl)cc2)n1-c1ccccc1)Nc1ccc(Cl)cc1", "growth": "32.7% (inactive)"}, {"smiles": "FC(F)(F)c1cc(Br)cc(-c2cc(-c3ccc4c(c3)OCCO4)[nH]n2)c1", "growth": "23.1% (inactive)"}, {"smiles": "CCN(CC)CCOc1ccc(C(=C(C)c2ccc(OC)cc2)c2ccc(OCCN(CC)CC)cc2)cc1", "growth": "-44.5% (active)"}, {"smiles": "Cc1ccc(C(=O)CSc2nnc(-c3ccc(-c4ccc(Cl)cc4)nc3C)o2)cc1", "growth": "104% (inactive)"}, {"smiles": "CC(Nc1c(C#N)cnc2ccc(-c3cncc(O)c3)cc12)c1ccccc1", "note": "(stereo not given)", "growth": "6.74% (active)"}, {"smiles": "CN1CCN(CCCCCC(=O)Nc2nc(-c3cccc(NS(=O)(=O)c4cccc5c(N(C)C)cccc45)c3)cs2)CC1", "growth": "65% (inactive)"}, {"smiles": "Cc1ccc(/C=N/Nc2nc(Nc3ccccc3)nc(Nc3ccc(S(N)(=O)=O)cc3)n2)cc1", "growth": "62.6% (inactive)"}, {"smiles": "CC1=C(C)C(=O)C(Nc2cccc(C(=O)OC(C)(C)C)c2)=C(Cl)C1=O", "growth": "88.5% (inactive)"}, {"smiles": "CN1CCN(CC#CCn2c3c(c4ccccc42)C[C@]2(C)[C@H]4CC=C5[C@@H]6CC(C)(C)CC[C@]6(C(=O)N6CCOCC6)CC[C@@]5(C)[C@]4(C)CC[C@H]2C3(C)C)CC1", "growth": "43.4% (inactive)"}, {"smiles": "CC(=O)OCCCCN1C=C/C(=C\\C(=O)n2ccc3ccccc32)c2ccccc21", "growth": "102% (inactive)"}, {"smiles": "CCNC(=O)Oc1ccc(/C(=C(/C)c2ccc(Cl)cc2)c2ccc(OCCN3CCCCCC3)cc2)cc1", "growth": "27.5% (inactive)"}, {"smiles": "CN1CCN(c2ccc(Nc3nc(NCCNC(=O)c4ccccc4)c4sccc4n3)cc2)CC1", "growth": "18.3% (inactive)"}, {"smiles": "Cn1cc(-c2nnc(N)nc2-c2c[nH]c3ccc(F)cc23)c2cc(Br)ccc21", "growth": "17.5% (inactive)"}, {"smiles": "N#C/C(=C\\c1ccc(-c2ccc(Cl)cc2)o1)C(=O)Nc1ncc(Cc2ccc(Br)cc2)s1", "growth": "-81.9% (active)"}, {"smiles": "Cc1ncn(-c2ccc(/C=N/Nc3ccnc4cc(Cl)ccc34)cc2)c1C", "growth": "-81.7% (active)"}, {"smiles": "O=C(CCCCCCNC(=O)C(O)(O)C(F)(F)F)Nc1ccc(Br)cc1", "growth": "-21.3% (active)"}, {"smiles": "Clc1ccc2c(N/N=C/c3c[nH]c4ccccc34)ccnc2c1", "growth": "-84.1% (active)"}, {"smiles": "CN1CCN(CCNc2nc(-c3cccc(NS(=O)(=O)c4cccc5c(N(C)C)cccc45)c3)cs2)CC1", "growth": "65.9% (inactive)"}, {"smiles": "CCCCCc1ccc(S(=O)(=O)Nc2cc(-c3csc(N)n3)ccc2OC)cc1", "growth": "95.8% (inactive)"}, {"smiles": "Clc1ccc2[nH]cc(-c3nn4cc(-c5cccnc5)nc4s3)c2c1", "growth": "93.8% (inactive)"}, {"smiles": "CNC(=O)c1cc(Oc2ccc3c(c2)sc2nc(-c4ccc(N(C)C)cc4)cn23)ccn1", "growth": "13.5% (inactive)"}, {"smiles": "COc1ccc(-c2cc(-c3ccc(N4CCOCC4)cc3)n3c(n2)nc2ccccc23)cc1OC", "growth": "86.1% (inactive)"}, {"smiles": "COc1ccc(-c2nc(C#N)c(N3CCC(S(=O)(=O)N4CCOCC4)CC3)o2)cc1", "growth": "104% (inactive)"}, {"smiles": "CC(Nc1c(C#N)cnc2ccc(-c3cncc(-c4n[nH]c(=O)o4)c3)cc12)c1ccccc1", "note": "(stereo not given)", "growth": "17.6% (inactive)"}, {"smiles": "CC(C)NC(=O)c1cc(-c2ccc(NC(=O)Nc3ccc(F)cc3)cc2)nc2cccnc12", "growth": "104% (inactive)"}, {"smiles": "N/C(=N\\C(N)=N\\c1nc2ccccc2s1)c1ccc(Cl)cc1", "growth": "26.8% (inactive)"}, {"smiles": "CCCCCN1C(=O)/C(=c2\\sc3n(c2=O)C2C(NN=3)N(CC)C(=O)N2CC)c2cccc(C)c21", "note": "(stereo not given)", "growth": "61% (inactive)"}, {"smiles": "CCc1cc2c(cc1Cl)nc1c(=O)[nH]c(=O)nc-1n2CCOCC(C)C", "growth": "73.9% (inactive)"}]}]}
